The structures appear in SMILES notation. Where “and” joins values, the source holds several entries; their conditions need not be identical. Identical values can stand only once. Among all 190,000 compounds or so, about 810 (0.43%) were called active. This is one part of a sample in which actives are shown more often than they occur. Values without a mark were called inactive. No stated cut-off is given here; in the data, active means inhibition above about 50%; inactive means the rest.

For the assay, the target named is Mannose-6-phosphate isomerase (Homo sapiens) (UniProt P34949). The assay can be described thus: MPI enzyme activity inhibition – biochemical, fluorescence intensity, coupled assay, primary screen (AID 1209).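 Further: plate controls were DMSO vehicle for no effect and wells lacking substrate for full effect.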 The settings on record: purified PMI enzyme, at 20 µM, hits give high values.
Sequence of Mannose-6-phosphate isomerase (Homo sapiens) (P34949 whole entry, looked up): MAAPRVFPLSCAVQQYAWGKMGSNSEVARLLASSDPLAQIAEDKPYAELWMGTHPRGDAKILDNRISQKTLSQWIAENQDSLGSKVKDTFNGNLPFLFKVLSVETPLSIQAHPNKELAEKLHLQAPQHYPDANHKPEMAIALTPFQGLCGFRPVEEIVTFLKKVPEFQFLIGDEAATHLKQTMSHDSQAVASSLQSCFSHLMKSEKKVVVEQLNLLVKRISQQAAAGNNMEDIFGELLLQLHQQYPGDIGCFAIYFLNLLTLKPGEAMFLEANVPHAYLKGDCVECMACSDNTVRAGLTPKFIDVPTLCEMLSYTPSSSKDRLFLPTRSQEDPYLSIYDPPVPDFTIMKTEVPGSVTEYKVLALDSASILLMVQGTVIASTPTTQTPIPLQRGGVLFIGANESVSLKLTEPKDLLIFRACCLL
As to `CCN(CC)c1ccc(C=Nc2ccc(C)cc2C)c(O)c1`, the inhibition was -0.7%. With `CCOC(=O)N1CCN(c2cc(N(C)CCO)c([N+](=O)[O-])c3nonc23)CC1`, the inhibition is 20.8%. Turning to `S=C(Nc1ccccc1)N1CCN(C(=S)c2ccccc2)CC1`, the inhibition was 13.6%. As for `C/C(=N\NC(=O)COc1ccc(C#N)cc1)c1ccccc1OC(F)F`, the inhibition was 1%.

`O=C(OCn1nnc2ccccc2c1=O)C1COc2ccccc2O1` (stereo not given): the inhibition was 12.1%. `CCN(CC)c1ccc(/C=N/Nc2nc3ccccc3[nH]2)c(O)c1`: the inhibition is 29.1%.

In the case of `CCOC(=O)c1sc(NC(=O)c2cc(-c3ccccc3C)nc3ccccc23)c(C#N)c1C`, the inhibition is 47.9%.

On to `S=C(Nc1cccnc1)Nc1cccc2cnccc12`, for which the inhibition was 47.5%. In the case of `O=C(c1ccccc1)c1coc2c1C(=O)c1ccccc1C2=O`, the inhibition was -42.6%.

For the molecule `Cc1cccc2cc3c(nc12)SC(=NCC1CCCO1)N(Cc1ccco1)C3` (stereo not given), the inhibition was 7.4%. Consider `Nc1ccc(-n2cnc3cc([N+](=O)[O-])ccc32)cc1`, for which the inhibition was 53.9% (active). Consider `Cc1noc(C(=O)Nc2c(C)n(C)n(-c3ccccc3)c2=O)c1Cl`, for which the inhibition was -5.9%. Turning to `Cc1nc2ccc(Nc3nc4cc(S(=O)(=O)N5CCOCC5)ccc4o3)cc2s1`, the inhibition is 64.5% (active).

With `COc1ccc(N2CCN(C(=O)c3ccc(F)cc3)CC2)c([N+](=O)[O-])c1`, the inhibition is -4.8%.

Turning to `O=c1[nH]c(-c2ccncc2)nc2ccccc12`, the inhibition was 71.3% (active). On to `COc1cc(C(=S)NCc2ccccc2)cc(Br)c1O`, for which the inhibition is 68.6% (active). The same measure for `CCOC(=O)c1c(C2COc3ccccc3O2)csc1NC(=O)c1ccco1` (stereo not given): 55.5% (active); for `CCOC(=O)c1cnc(SCC(=O)NCc2cccs2)nc1N`: -5.5%. Consider `CCN(CC)S(=O)(=O)c1ccc(NC(=O)C2CCCN(C(=O)c3ccc(Cl)cc3)C2)cc1` (stereo not given), for which the inhibition is 14.2%. For `COc1ccc(NS(=O)(=O)c2ccc(N3CCCC3)c(NC(=S)Nc3cccc(C)c3C)c2)cc1`, the inhibition is 78.9% (active). With `COc1ccc(NC(=O)C(C)Oc2ccc(/C(C)=N\O)cc2)cc1` (stereo not given), the inhibition is -0.3%. With `O=S(=O)(c1ccc(Br)s1)N1CCC(Cc2ccccc2)CC1`, the inhibition is 1.1%. As for `O=C(Nc1cc(N2CCOCC2)ncn1)c1ccc(F)cc1`, the inhibition was 5.3%. Take `Cc1cc([N+](=O)[O-])nn1CC(=O)Nc1sc2c(c1C(N)=O)CCCC2`: the inhibition was 10.8%.

Consider `Cc1ccc(-c2nnc(CSc3nc4cc5c(cc4cc3C)OCO5)o2)cc1`, for which the inhibition was 15.5%.

Turning to `CN=c1scc(-c2cccs2)n1/N=C/c1ccccc1O`, the inhibition is 5.2%. As for `O=[N+]([O-])c1cccc(-c2noc(COc3ccccc3)n2)c1`, the inhibition is 57.3% (active). For `CN1CCN(C(=O)c2cnn3c(C(F)F)cc(C4CC4)nc23)CC1`, the inhibition was 9.1%. Take `COc1ccc(C[C@H]2CN3C(=NC[C@@H]3C(C)C)N2CCNC(=O)CCC2CCCCC2)cc1`: the inhibition was 7.4%. With `Cc1ccc(-c2nnc(SCC(=O)NC3CCS(=O)(=O)C3)nc2-c2ccc(C)cc2)cc1` (stereo not given), the inhibition is 3.8%.

In the case of `O=c1[nH]c(-c2ccccn2)nc2ccccc12`, the inhibition was 19.5%.

Consider `CCOC(=O)c1c(NC(=O)Nc2cccc(Cl)c2)sc(C)c1C`, for which the inhibition is -4.2%. The same measure for `CN(C)c1ccc(/C=C/C=N/Nc2nc(N3CCOCC3)nc(N3CCOCC3)n2)cc1`: 7.3%; for `C[C@@H]1C=C(C(=O)O)O[C@H](OCc2ccc(CO)cc2)C1`: 6%. Regarding `C[n+]1ccccc1C1CCCC/C1=N\NC(N)=S` (stereo not given), the inhibition was 64.5% (active).

In the case of `O=C(O)CCCC(=O)Nc1ccc(OCc2nc3ccccc3s2)cc1`, the inhibition is 58.3% (active).

Regarding `O=C(CCN1CCOCC1)c1ccc(Cl)cc1`, the inhibition was 25.9%. For the molecule `S=C(c1ccc(-c2ccccc2Cl)o1)N1CCOCC1`, the inhibition was 70.8% (active). Take `O=C(O)CCN=Cc1c(O)c2ccccc2oc1=O`: the inhibition is 7.6%. With `CCOC(=O)c1c(NC(=O)CCl)sc(C(=O)N(CC)CC)c1C`, the inhibition was -11.1%. With `CN1C(=O)/C(=C/c2ccc(-c3ccccc3[N+](=O)[O-])o2)SC1=Nc1ccc(Cl)c(C(=O)O)c1`, the inhibition is 3%. For the molecule `CCOc1ccccc1N1C(=O)CC(Sc2n[nH]c(-c3ccccc3)n2)C1=O` (stereo not given), the inhibition was 36%. The same measure for `Cc1c(Cl)c(C(=O)NC2CCCC2)nn1C`: -11.9%; for `COc1ccccc1-c1nnc(NC(=O)C(C)Sc2nncn2C)s1` (stereo not given): -2.1%. Regarding `O=C(O)c1ccc(/C=C/c2nc3sc4c(c3c(=O)[nH]2)CCC4)cc1`, the inhibition was -3.7%. As to `COc1ccc(C2CN=NC23CCCc2ccccc2C3=O)cc1` (stereo not given), the inhibition was 3.1%. The same measure for `CCN(CC)S(=O)(=O)c1ccc(/C=C/C(=O)OCC(=O)Nc2ccc(S(N)(=O)=O)cc2)cc1`: 70.7% (active); for `COc1ccc(C2(O)CCN(C(=O)c3c(F)cccc3F)CC2)cc1`: 2.8%.

With `O=C1CCc2cc(S(=O)(=O)N3CCN(c4ccccc4F)CC3)ccc2N1`, the inhibition was 6%. For `Cc1ccsc1C=C1C(=O)c2ccccc2C1=O`, the inhibition is 1.2%. Regarding `CCOC(=O)C1(C)C=C(Nc2ccc(OCC)cc2)C(=O)N1c1ccccc1` (stereo not given), the inhibition was 11.1%.

With `CCN(CC)CCN(C(=O)c1cccc([N+](=O)[O-])c1)c1nc2ccc(OC)cc2s1`, the inhibition was 56.7% (active). `CCN(CC)c1ccc(NC(=O)COc2ccccc2C)cc1S(=O)(=O)Nc1ccccc1OC`: the inhibition is 38.9%.

In the case of `Brc1ccc(-c2nnc3sc(CN4CCC5(CC4)OCCO5)cn23)cc1`, the inhibition was 7.3%. Regarding `Cc1nnc(N/N=C/c2ccc(-c3ccccc3F)o2)n1N`, the inhibition is -38.4%. Consider `O=[N+]([O-])c1ccc(Sc2n[nH]c(-c3ccco3)n2)nc1`, for which the inhibition was 8.5%. Consider `Cc1ccc(Nc2nnns2)cc1`, for which the inhibition was 57.4% (active). For `O=C(COC(=O)c1ccccc1Br)NCCC1=CCCCC1`, the inhibition was 5.8%. On to `N#Cc1cccc(N=Cc2c(O)ccc3ccccc23)c1`, for which the inhibition is 39.3%. Take `O=C(O)Cc1c(C(=O)O)nnn1-c1cccc(C(F)(F)F)c1`: the inhibition is -2.9%. The same measure for `CN(C)c1ccc(/C=N/Nc2cc(N3CCOCC3)nc(N3CCOCC3)n2)cc1`: 73.3% (active); for `O=C(Nc1nc(-c2ccccn2)cs1)C1COc2ccccc2O1` (stereo not given): -2.1%.

With `O=C(O)C1CCCCC1C(=O)NCc1ccc(F)cc1` (stereo not given), the inhibition was 13.1%. `COc1ccccc1OCC(=O)NNC(=O)c1c(-c2ccccc2Cl)noc1C`: the inhibition was -14.6%.

In the case of `C/C(=N\O)C(=O)C(CN1CCCCC1)CN1CCCCC1`, the inhibition is 52.4% (active). Regarding `CC(=O)n1cc(C(C[N+](=O)[O-])SCCN)c2ccccc21` (stereo not given), the inhibition is 6.6%. With `COc1ccccc1NC(=S)Nc1cccc2cnccc12`, the inhibition was 69.6% (active). Turning to `CC1CCc2c(nc3ncnn3c2N2CCN(c3ccccc3)CC2)C1` (stereo not given), the inhibition was -7.9%. Regarding `Nc1nonc1-c1noc(N2CCCCC2)n1`, the inhibition was 6%. The same measure for `COc1ccc2c(c1)CCc1sc(NC(=O)c3ccco3)nc1-2`: 31.4%. Regarding `CCC/C(O)=C1\C(=O)CC(c2ccccc2)CC1=NC(C)C(=O)O` (stereo not given), the inhibition is -5.7%. `Cc1c(N=Nc2ccc(O)cc2)c(=O)n(-c2ccccc2)n1C`: the inhibition is 15.5%. Take `NC(=S)Nc1cccc2cnccc12`: the inhibition was 16.4%.

`O=C(CSc1ccc2ccccc2c1)NCCc1ccc(O)c(O)c1`: the inhibition was 52.6% (active). For the molecule `CC(C)Oc1ccc2c(=O)c(-c3ccccc3)coc2c1`, the inhibition is 0.6% and 7.3%. For `COc1ccc(/C=N/NC(=O)c2nc(-c3ccccc3)n(-c3ccccc3)n2)cc1`, the inhibition was 17%. The same measure for `CCOc1cc(-c2nc(C)c(C(C)=O)n2O)ccc1OCC(=O)Nc1ccc(F)cc1`: -3.7%. For `Cc1ccccc1NC(=O)N1CCC(C(=O)c2ccc(F)cc2)CC1`, the inhibition is -0.8%.

Regarding `CN1c2ccsc2C(O)=C(C(=S)Nc2ccccc2)S1(=O)=O`, the inhibition is 19.6%. The same measure for `CCc1ccc(NC(=S)NCc2ccccc2)cc1`: -2.6%. With `O=C(NCc1ccncc1)Nc1cc(Cl)ccc1Cl`, the inhibition is 8.5%.

On to `CCOC(=O)c1c(NC(=O)CN(C)C)sc(C(=O)N(CC)CC)c1C`, for which the inhibition was 8.3%. Take `COc1ccc(N2CCC(CNC(=O)Nc3cccc(OC)c3)C2)cc1` (stereo not given): the inhibition was 70% (active).

On to `COc1ccc(C2C(C#N)=C(N)Oc3n[nH]c(C)c32)cc1Cn1cc([N+](=O)[O-])cn1` (stereo not given), for which the inhibition is 7.7%. Regarding `CCCCN(C(=O)c1ccc(NC(=O)C(C)C)cc1)c1ccccc1`, the inhibition was 8.2%. Regarding `O=C(NNC(=S)Nc1ccc(Cl)cc1)c1cccs1`, the inhibition is -1.6%. `COc1ccc(CNS(=O)(=O)c2cccc(S(=O)(=O)N3CCOCC3)c2)cc1`: the inhibition is 6.7%. For the molecule `CC(=O)c1c(C)nc(-c2ccc(OCC(=O)Nc3ccccc3)cc2)n1O`, the inhibition is -7.9%. `Cc1nc2[nH]c(=S)n(C)c(=O)c2nc1C`: the inhibition is -17.3%. With `CCOC(=O)c1ccc(N=c2ssnc2Cl)cc1`, the inhibition is 66.1% (active). With `CS(=O)(=O)N1N=C(c2ccc(Br)cc2)CC1c1cccs1` (stereo not given), the inhibition is 12.1%. As to `Cc1ccc(NC(=S)Nc2ccc3nc(-c4ccccn4)c(-c4ccccn4)nc3c2)cc1C`, the inhibition is 76.2% (active). The figure for `Cc1cnccc1CN(C)Cc1cn(C)nc1-c1ccc(Oc2ccccc2)cc1` is 14.4%. For the molecule `CCc1nc(SC)[nH]c(=O)c1C`, the inhibition is -10.9%.

In the case of `CCc1ccc(NC(=O)c2cc(C)on2)cc1`, the inhibition is 6.1%. For `COCCN(CCOC)S(=O)(=O)c1ccc(C(=O)Nc2sc3c(c2C(N)=O)CCCCC3)cc1`, the inhibition is 3.2%. The figure for `O=C(NN1C(=O)C2C3C=CC(C3)C2C1=O)c1ccncc1` (stereo not given) is -0.6%.

For `CCN(C(=S)Nc1cccnc1)c1cccc2ccccc12`, the inhibition was 61.2% (active). `Cc1ccnc(N2C3CCC2CC(O)(c2ccccc2)C3)n1` (stereo not given): the inhibition was -0.2%. Consider `CCOC(=O)N1CCN(Cc2ccc(F)cc2F)CC1`, for which the inhibition was -1.3%.

Broadly, the inhibition is the relative decrease from the control value, in per cent.

The record behind these values is PubChem BioAssay AID1209 (Sanford-Burnham Center for Chemical Genomics, 2008).
